Reference: PubChem BioAssay (EPA / NIEHS)
Records with an inconclusive call do not appear. Calls of active or inactive are those of the source. Rule for the calls: active = hit-call score of the fitted dose curve at least 0.9, where 1 is the maximum; inconclusive = response in the unintended direction; inactive = score below 0.9.

read-out: Broad substrate specificity ATP-binding cassette transporter ABCG2 (Homo sapiens) (UniProt Q9UNQ0); assay: CLD_ABCG2_48hr: CellzDirect (CLD) Gene Expression Assay for ABC Transporter (ABCG2) at 48 hours (AID 2283704);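 for AC50: potency for induction of ABCG2 mRNA above the DMSO baseline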
Method: CLD_48hr is a cell-based, multiplexed-readout assay that uses hepatocyte, a human liver primary cell, with measurements taken at 48 hours after chemical dosing in a 96-well plate.CLD_ABCG2_48hr is one of 16 assay component(s) measured or calculated from the CLD_48hr assay. It is designed to make measurements of mRNA induction, a form of inducible reporter, as detected with chemiluminescence signals by Quantitative Nuclease Protection Assay (qNPA) technology.Data from the assay component CLD_ABCG2_48hr was analyzed at the endpoint, CLD_ABCG2_48hr, in the positive analysis fitting direction relative to DMSO as the negative control and baseline of activity. Using a type of inducible reporter, gain-of-signal activity can be used to understand changes in the reporter gene as they relate to the gene ABCG2. Furthermore, this assay endpoint can be referred to as a primary readout. To generalize the intended target to other relatable targets, this assay endpoint is annotated to the transporter intended target family, where subfamily is ABC transporter.
Human hepatocyte cultures were treated daily for two consecutive days with fresh dosing solutions containing appropriate concentrations of the 320 ToxCast chemicals (chemical identities were blinded to CellzDirect and other ToxCast collaborators), vehicle control (0.2% DMSO), and positive control inducers as summarized in Table 1. Due to the large number of treatment groups and chemicals examined, the ToxCast chemicals were divided into two groups (spanning two independent cultures of hepatocytes from separate donor preparations (Hu778: ToxCast plates 1 and 2; Hu776: ToxCast plates 3 and 4). Each preparation of human hepatocyte cultures was treated with respective vehicle control, medium only control, set of six positive controls/reference chemicals for the five hepatic receptor pathways, and a subset of eight of the ToxCast chemicals (indoxacarb, pyrithiobac-sodium, norflurazon, cyhalofop-butyl, methomyl, thiram, acetochlor, and propiconazole). These replicate data, coupled with internal replicates designed within the blinded ToxCast chemical library, provided additional data to evaluate interindividual differences between hepatocyte preparations and their potential impact on chemical profiles.Cell morphology and integrity were evaluated using phase-contrast microscopy as an indicator of hepatocyte cell health (Tyson & Green, 1987). Cultures for each treatment group (i.e., media, vehicle [0.2% DMSO], positive control inducers [multiple concentrations], and the ToxCast chemicals [multiple concentrations]) were observed and cell morphology was assessed relative to vehicle control cultures at each harvest time point (0, 6, 24, or 48 h). […] Images were evaluated at the conclusion of the study to assess changes in cell integrity and account for the effects of chemical exposure on uncharacteristic changes in concentration-dependent gene expression profiles. The results from these determinations of apparent cytotoxicity were annotated (yes/no) alongside the corresponding qNPA data for reference.At the conclusion of each treatment period, hepatocyte cultures (96-well) were washed with 1 volume of HBSS, lysed by addition of 25 ul ArrayPlate lysis buffer (HTG, Tucson, AZ), and 70 ul/well of Denaturation Oil, denatured by incubation at 95C for 10 min, and frozen at approximately -70C until analysis by nuclease protection assay (qNPA) (Roberts et al., 2007). For qNPA analysis, cell lysates were thawed at 50C for approximately 30 min, qNPA probes were added, and samples were incubated at 95C for 10 min to begin the detection process by denaturing the target RNA, dissociating the duplexes and secondary structure hybridization. At the conclusion of the hybridization period, S1 nuclease reagent was added to each sample to digest all nonprotected nucleotides at 50C for 60-90 min. […]

Chain of Broad substrate specificity ATP-binding cassette transporter ABCG2 (Homo sapiens) (Q9UNQ0 whole entry, looked up): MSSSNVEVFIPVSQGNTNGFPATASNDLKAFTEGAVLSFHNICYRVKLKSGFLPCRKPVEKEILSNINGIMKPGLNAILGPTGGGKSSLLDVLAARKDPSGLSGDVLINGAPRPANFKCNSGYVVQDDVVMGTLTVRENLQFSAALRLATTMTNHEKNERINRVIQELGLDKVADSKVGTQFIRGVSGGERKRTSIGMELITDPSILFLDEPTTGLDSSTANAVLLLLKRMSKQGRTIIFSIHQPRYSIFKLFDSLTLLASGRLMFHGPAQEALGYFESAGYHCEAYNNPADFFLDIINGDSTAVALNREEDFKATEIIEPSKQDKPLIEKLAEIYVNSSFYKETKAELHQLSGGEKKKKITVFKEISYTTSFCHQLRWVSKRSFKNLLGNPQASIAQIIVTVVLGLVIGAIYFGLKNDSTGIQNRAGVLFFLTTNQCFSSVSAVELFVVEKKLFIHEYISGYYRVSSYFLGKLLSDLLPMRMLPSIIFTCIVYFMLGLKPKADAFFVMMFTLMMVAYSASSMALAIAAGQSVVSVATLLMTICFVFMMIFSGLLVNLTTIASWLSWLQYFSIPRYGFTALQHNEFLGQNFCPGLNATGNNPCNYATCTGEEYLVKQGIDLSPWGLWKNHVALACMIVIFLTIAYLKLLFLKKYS

Structure (SMILES)	outcome	AC50
N#Cc1c(Cl)c(Cl)c(Cl)c(C#N)c1Cl	inactive	–
Cc1cc(C)nc(NC(=O)NS(=O)(=O)c2ccccc2C(=O)OC2COC2)n1	inactive	–
CNC(=O)/C=C(\C)OP(=O)(OC)OC	inactive	–
CC[C@H](C)[C@H]1O[C@]2(C=C[C@@H]1C)C[C@@H]1C[C@@H](C/C=C(\C)[C@@H](O[C@H]3C[C@H](OC)[C@@H](O[C@H]4C[C@H](OC)[C@@H](O)[C@H](C)O4)[C@H](C)O3)[C@@H](C)/C=C/C=C3\CO[C@@H]4[C@H](O)C(C)=C[C@@H](C(=O)O1)[C@]34O)O2 (tested in a mixture with another compound)	–	3.14 µM (active)
O=C1c2ccccc2C(=O)N1SC(Cl)(Cl)Cl	inactive	–
COP(=O)(OC)OC=C(Cl)Cl	inactive	–
CN1CSC(=S)N(C)C1	inactive	–
CC(C)(C)C(O)C(Oc1ccc(Cl)cc1)n1cncn1 (stereo not drawn)	inactive	–
CCS(=O)(=O)c1cccnc1S(=O)(=O)NC(=O)Nc1nc(OC)cc(OC)n1	inactive	–
CCOCN(C(=O)CCl)c1c(C)cccc1CC	inactive	–
CNC(=O)CSP(=S)(OC)OC	inactive	–
N#CN	inactive	–
CC(C)(C)C(O)/C(=C\c1ccc(Cl)cc1Cl)n1cncn1 (stereo not drawn)	–	31.5 µM (active)
C#CCN1C(=O)COc2cc(F)c(N3C(=O)C4=C(CCCC4)C3=O)cc21	inactive	–
Oc1ccc(Cl)cc1Cc1ccccc1	inactive	–
Oc1cc(Cl)ccc1Oc1ccc(Cl)cc1Cl	inactive	–
O=C(O)C(F)(F)C(F)(F)C(F)(F)C(F)(F)C(F)(F)C(F)(F)C(F)(F)F	inactive	–
CCC(C)Nc1c([N+](=O)[O-])cc(C(C)(C)C)cc1[N+](=O)[O-] (stereo not drawn)	inactive	–
CCOc1nc(NC)nc(NC(=O)NS(=O)(=O)c2ccccc2C(=O)OC)n1	inactive	–

Structure (SMILES)	outcome	AC50
O=C(Nc1ccccc1)Nc1cnns1	inactive	–
CC(C)N(C(=O)COc1nnc(C(F)(F)F)s1)c1ccc(F)cc1	inactive	–
CC1(c2ccc(Oc3ccccc3)cc2)OC(=O)N(Nc2ccccc2)C1=O (stereo not drawn)	inactive	–
[2H]C1([2H])[n+]2ccccc2-c2cccc[n+]2C1([2H])[2H]	inactive	–
O=[N+]([O-])c1c(Cl)c(Cl)c(Cl)c(Cl)c1Cl	inactive	–
Clc1ccccc1-c1nnc(-c2ccccc2Cl)nn1	inactive	–
O=S1OCC2C(CO1)C1(Cl)C(Cl)=C(Cl)C2(Cl)C1(Cl)Cl (stereo not drawn)	inactive	–
CCC(C)(C)C(=O)OC1=C(c2ccc(Cl)cc2Cl)C(=O)OC12CCCCC2	inactive	–
CCOC1Oc2ccc(OS(C)(=O)=O)cc2C1(C)C (stereo not drawn)	inactive	–
O=C(O)COc1ccc(Cl)cc1Cl	inactive	–
C[C@H]1[C@H](c2ccc(Cl)cc2)SC(=O)N1C(=O)NC1CCCCC1	–	34.8 µM (active)
COc1cc(OC)nc(NC(=O)NS(=O)(=O)c2cc(NC=O)ccc2C(=O)N(C)C)n1	inactive	–
O=C(NC(=O)c1c(F)cccc1F)Nc1ccc(OC(F)(F)C(F)OC(F)(F)F)c(Cl)c1 (stereo not drawn)	inactive	–
CCCN(CCOc1c(Cl)cc(Cl)cc1Cl)C(=O)n1ccnc1	–	35.4 µM (active)
ClC1C(Cl)C(Cl)C(Cl)C(Cl)C1Cl (stereo not drawn)	inactive	–
COC(=O)c1ccccc1CS(=O)(=O)NC(=O)Nc1nc(OC)cc(OC)n1	inactive	–
COP(=S)(OC)Oc1ccc([N+](=O)[O-])cc1	inactive	–
O=C(O)CCCOc1ccc(Cl)cc1Cl	inactive	–
COC(=O)c1ccccc1S(=O)(=O)NC(=O)Nc1nc(C)nc(OC)n1	inactive	–
